# Publication PMC4336329 (PLoS ONE, 2015)
# Out of some 310,000 compounds screened, about 14,000 (4.5%) showed an effect of 50% or more. The effect is printed as a negative number. Only a selection was taken, and strong results are over-represented in it overall.
# Target: human ether-à-go-go-related gene (hERG) potassium channel (human, UniProt Q12809)
# Assay: primary screen, population patch clamp on CHO cells stably expressing hERG; higher = less effect of the substance
# 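Note: peak tail current of the secondary pulse compared with the same well before compound.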
# Sequence of human ether-à-go-go-related gene (hERG) potassium channel (Q12809 whole entry, looked up): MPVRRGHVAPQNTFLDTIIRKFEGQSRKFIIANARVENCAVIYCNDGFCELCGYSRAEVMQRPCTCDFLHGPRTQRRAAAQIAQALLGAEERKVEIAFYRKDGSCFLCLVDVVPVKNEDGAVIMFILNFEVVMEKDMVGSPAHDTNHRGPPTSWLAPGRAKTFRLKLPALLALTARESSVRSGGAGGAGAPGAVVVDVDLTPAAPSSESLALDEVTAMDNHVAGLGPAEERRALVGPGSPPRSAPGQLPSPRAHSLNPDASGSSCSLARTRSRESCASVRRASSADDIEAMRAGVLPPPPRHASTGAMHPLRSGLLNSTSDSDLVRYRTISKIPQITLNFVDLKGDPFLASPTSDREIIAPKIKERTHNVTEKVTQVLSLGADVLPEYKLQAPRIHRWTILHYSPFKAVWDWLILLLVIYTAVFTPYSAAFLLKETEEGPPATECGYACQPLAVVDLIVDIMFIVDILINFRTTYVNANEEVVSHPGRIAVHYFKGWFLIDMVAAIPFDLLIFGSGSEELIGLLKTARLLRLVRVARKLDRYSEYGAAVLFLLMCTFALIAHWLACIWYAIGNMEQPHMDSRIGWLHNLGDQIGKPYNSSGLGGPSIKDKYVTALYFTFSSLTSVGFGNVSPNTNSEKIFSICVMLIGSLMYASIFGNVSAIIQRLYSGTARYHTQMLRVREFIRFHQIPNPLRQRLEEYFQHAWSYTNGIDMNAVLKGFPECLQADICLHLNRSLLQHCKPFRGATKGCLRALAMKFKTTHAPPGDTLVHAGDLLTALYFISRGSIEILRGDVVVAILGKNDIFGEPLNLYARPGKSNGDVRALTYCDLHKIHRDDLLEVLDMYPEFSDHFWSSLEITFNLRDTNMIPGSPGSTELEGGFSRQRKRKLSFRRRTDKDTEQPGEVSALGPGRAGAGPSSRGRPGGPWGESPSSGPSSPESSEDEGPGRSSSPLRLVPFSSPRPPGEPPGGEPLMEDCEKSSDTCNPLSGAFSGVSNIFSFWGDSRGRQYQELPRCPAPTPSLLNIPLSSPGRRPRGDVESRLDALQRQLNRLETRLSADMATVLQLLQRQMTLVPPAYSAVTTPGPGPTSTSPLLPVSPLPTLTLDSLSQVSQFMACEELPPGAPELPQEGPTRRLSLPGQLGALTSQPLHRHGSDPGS
row,SMILES,"hERG current change (%, negative = inhibition) at 10uM [%]"
1,COc1ccc(CCN(C)C2CCCN(S(=O)(=O)N(C)C)C2)cc1OC (stereo not shown),-8.26
2,O=C(COc1ccc(Cl)cc1Cl)NCCCNC(=O)c1cnccn1,-56.5
3,COc1cc(NS(=O)(=O)c2ccc(NC(=S)NC(=O)c3ccco3)cc2)ncn1,20.4
4,CCC12CN(C(=O)c3ccc(OC)cc3)CC(CC)(CN(C(=O)c3ccc(OC)cc3)C1)C2=O,3.45
5,O=C(O)C(=O)O.c1ccc(OCCOCCN2CCN(C(c3ccccc3)c3ccccc3)CC2)cc1,-72.7
6,Cc1nc2cc(NCc3ccc(Cl)cc3)ccc2n1C,-70.6
7,O=C(CSc1nc2[nH]ncc2c(=O)[nH]1)Nc1cccc(Cl)c1,4.2
8,CCOc1ccc(C(C)=O)cc1CSc1nc(C)cc(C)n1,-6.21
9,CN(CC(=O)Nc1cccc2ccccc12)c1ccc(S(=O)(=O)N2CCOCC2)cn1,11.8
10,COc1ccc(CN2CCN(c3cccc(C)c3C)CC2)cc1OC,-72
11,Cc1cc(NC(=O)CSc2nc(-c3ccc(Br)cc3)nc3c2c(=O)n(C)c(=O)n3C)no1,-8.93
12,Cc1ccc(C(=O)N2CCN(C(=O)N3CCOCC3)CC2)cc1,-5.64
13,O=C(O)C(=O)O.O=C(c1cccc(F)c1)N1CCN(Cc2c[nH]c3ccccc23)CC1,-9.05
14,Cc1nnc(SCC(=O)Nc2nccs2)n(N)c1=O,19.4
15,CCNC(=O)COC(=O)C1CCC(=O)N(c2ccc(OC)cc2)C1c1ccc(OC)cc1 (stereo not shown),-32.2
16,CN(Cc1ccccc1)C(=O)c1ccccc1NC(=O)c1ccco1,20
17,O=C(Cc1ccc(Cl)c(Cl)c1)Nc1cccc2ncccc12,20.2
18,CCN1CCN(c2ccc(S(=O)(=O)N3CCCCC3)cc2NC(=O)/C=C/c2cccc(OC)c2OC)CC1,-18.9
19,COc1cc(C(CC(=O)Nc2ccc(C)cn2)N2Cc3ccccc3C2=O)cc(OC)c1OC (stereo not shown),-1.38
20,COCCNC(=O)COc1ccc(C)c(C)c1,3.36
21,COc1ccc(NC(=O)C2CCCN(c3c4c(nc5ncnn35)CCC4)C2)cc1 (stereo not shown),-61.6
22,O=C(NCc1ccco1)C1CCN(S(=O)(=O)c2ccc(-n3cnnn3)cc2)CC1,-70.5
23,CCc1ccccc1NC(=O)C(Cc1cccc(OC)c1OC)c1nn[nH]n1 (stereo not shown),7.41
24,COc1ccc(N2CCN(C(=O)c3ccccc3)CC2)c([N+](=O)[O-])c1,-67.7
25,NC(=O)COC(=O)c1c2c(nc3ccccc13)CCCC2,-53.3
26,O=c1c2[nH]c3ccc(Br)cc3c2ncn1Cc1ccncc1,-4.79
27,Cc1ccc(Nc2c(-c3ccccn3)nc3cccc(C)n23)cc1,10.1
28,O=C(NCC(c1cccs1)N1CCOCC1)c1cc([N+](=O)[O-])ccc1Cl (stereo not shown),-20.5

row,SMILES,"hERG current change (%, negative = inhibition) at 10uM [%]"
1,N#C/C(=C(\O)Cc1ccccc1)c1nc2ccccc2[nH]1,15.6
2,Cc1cc(C)n(-c2nc3c(c(=O)[nH]c(=O)n3C)n2CC(O)COc2ccc(Cl)cc2Cl)n1 (stereo not shown),-3.56
3,O=C(NCC1CCN(S(=O)(=O)c2ccccc2)CC1)Nc1ccc(F)cc1F,-4.47
4,Cn1c(=O)c2c(nc(CN3CCc4ccccc4C3)n2Cc2ccccc2)n(C)c1=O,-17.5
5,O=C(NCCC(=O)N1CCC2(CC1)NCCc1[nH]cnc12)c1cccc(Br)c1,1.5
6,CCOC(=O)c1cnc2c(cnn2C)c1Oc1ccc(OC)cc1,-43
7,COc1ccc(C2c3cc(OC)c(OC)cc3CCN2C(=O)c2ccccc2)cc1OC (stereo not shown),2.95
8,Cc1ccc(OCC(=O)NCCN2CCCC2)cc1.Cl,2.48
9,Cc1c(C(C)NC(=O)c2cc(COc3cccc4cnccc34)on2)cnn1C (stereo not shown),-55.6
10,CC1CN(CCc2ccccc2)c2nc3c(c(=O)n(C)c(=O)n3C)n2C1 (stereo not shown),-33.9
11,CSc1nc(-c2ccccc2)c(C#N)c(=O)[nH]1,-5.88
12,CCO[C@@H]1OC(C(=O)O)=C[C@H](c2coc3ccccc3c2=O)[C@H]1CCCO,18.9
13,CC(C)n1nc(C(=O)NNC(=O)c2ccc(OC(F)F)cc2)c2ccccc2c1=O,-76.3
14,Cc1ccc(NS(=O)(=O)c2c(C)noc2C)cc1,-55.1
15,Cc1ccc(NC(=O)c2ccc(-n3cncn3)c([N+](=O)[O-])c2)cc1F,-18.1
16,COc1cccc(CC2(CO)CCN(C(=O)NCCc3ccccc3)CC2)c1,0.136
17,O=c1cc(Nc2ccc3c(c2)OCCO3)[nH]c(=O)n1-c1ccc(Br)cc1,14.3
18,CS(=O)(=O)c1ccc(-c2cc(Br)sc2-c2ccc(F)cc2)cc1,16.4
19,NC(=O)COC(=O)c1c2c(nc3ccccc13)CCCCC2,-23.2
20,CC1=C(C(=O)OC(C)C)C(c2ccncc2)n2ncnc2N1 (stereo not shown),0.568
21,COc1ccccc1CN1C[C@@H]2C[C@@H](c3cccc(O)c3)N3CCC[C@@]23C1=O,-33.6
22,COc1ccc(/C=C(\NC(=O)c2ccccc2)C(=O)N2CCN(C)CC2)cc1,-76.3
23,Cc1nn(CCCC(=O)Nc2ccccn2)c(C)c1[N+](=O)[O-],18.3
24,Cc1ccc(N(CC(=O)NCc2ccc(F)cc2)C(=O)c2ccco2)cc1C,-10.8
25,O=C(C1=C[C@H](C2CC2)C[C@H](OCCCCO)O1)N1CCN(Cc2ccccc2)CC1,-12.5
26,Br.COc1ccc(C(=O)Cn2c(=N)n(C)c3ccccc32)cc1,-28.8
27,O=C1c2oc3ccccc3c(=O)c2C(c2cccc(Br)c2)N1Cc1ccco1 (stereo not shown),-8.64
